Lamin A splicing – qHTS Assay for Modulators of Lamin A Splicing; HeLa LMNA splicing GFP/RFP minigene ratio, 48 h; Potency, µM (series often up to 46.1 µM), for the others: at the top dose ratio change, negative = inhibition, usual class: inhibitors; 200,000 compounds, 0.01% hits; AID 1487, 2009; active means well fitted inhibition curve with a large enough effect in the signal ratio, with a control signal flat, not every such curve was filed as active; inconclusive means small, poorly fitted or top-dose-only effect, or effect the other way, or a change in a side signal; the % refers to the signal ratio; further: potency means the concentration at half of the fitted maximal effect
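S3 HeLa cells stably expressing lamin A-EGFP splicing minigene plus DsRed2, 600 cells/well, 48 h compound exposure at 37C. Laser-scanning cytometry; analysed as GFP (500-530 nm)/RFP (575-640 nm) total intensity ratio; 0.5% DMSO vehicle.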
HPGD inh – qHTS Assay for Inhibitors of HPGD (15-Hydroxyprostaglandin Dehydrogenase); 15-hydroxyprostaglandin dehydrogenase [NAD(+)] (Homo sapiens), P15428; purified HPGD, NADH fluorescence kinetic, PGE2 substrate; Potency, µM, without a hit: top-dose activity change, negative = inhibition, hits mostly inhibitors; 150,000 compounds, 4.3% hits; AID 894, 2007; further: potency means the concentration at half of the fitted maximal effect
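20 nM HPGD preincubated 15 min at room temperature with compound in 50 mM Tris-HCl pH 8, 0.01% Tween 20. Started with 1 mM NAD+ and 30 uM prostaglandin E2; NADH fluorescence (360/450 nm) read 5 times over 30-s intervals, last minus first.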
12-hLO inh – qHTS Assay for Inhibitors of 12-hLO (12-human lipoxygenase). 150,000 compounds, 0.12% hits. purified 12-hLO, xylenol orange hydroperoxide absorbance. AID 1452, 2008. Polyunsaturated fatty acid lipoxygenase ALOX12 (Homo sapiens), P18054. Potency, µM (highest dose often 57.1 µM), inactives show top-dose activity change, negative = inhibition, most hits filed as inhibitors; active means well fitted inhibition curve with a large enough effect; inconclusive means small, poorly fitted or top-dose-only effect; further: potency means the concentration at half of the fitted maximal effect; nearly all actives have a fitted effect of over 55% in size
Target sequence (P18054 whole entry, looked up): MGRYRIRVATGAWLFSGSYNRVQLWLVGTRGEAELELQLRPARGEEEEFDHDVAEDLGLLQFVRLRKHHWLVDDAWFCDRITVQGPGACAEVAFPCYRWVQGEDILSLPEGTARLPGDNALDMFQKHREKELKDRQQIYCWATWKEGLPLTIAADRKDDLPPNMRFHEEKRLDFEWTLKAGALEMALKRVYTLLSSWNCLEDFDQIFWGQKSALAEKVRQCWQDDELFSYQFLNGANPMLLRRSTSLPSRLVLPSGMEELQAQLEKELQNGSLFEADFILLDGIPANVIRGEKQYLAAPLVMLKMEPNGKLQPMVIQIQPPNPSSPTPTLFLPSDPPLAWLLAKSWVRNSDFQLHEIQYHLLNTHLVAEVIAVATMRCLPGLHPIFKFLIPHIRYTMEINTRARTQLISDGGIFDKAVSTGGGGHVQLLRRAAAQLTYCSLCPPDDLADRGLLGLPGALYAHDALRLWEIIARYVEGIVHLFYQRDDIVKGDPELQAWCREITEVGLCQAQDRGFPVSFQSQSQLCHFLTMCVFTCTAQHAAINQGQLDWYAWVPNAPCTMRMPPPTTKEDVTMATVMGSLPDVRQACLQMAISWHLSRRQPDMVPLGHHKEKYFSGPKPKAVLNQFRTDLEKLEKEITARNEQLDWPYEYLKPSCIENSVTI
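Xylenol orange chromogenic assay: hydroperoxide from 12hLO oxidises Fe(II), giving red-shifted Fe(III)-XO absorbance. Conditions: 150 nM enzyme, 40 uM arachidonic acid, 25 mM Hepes pH 7.0, 0.01% Triton X-100, 30 min, room temperature.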
ALDH1A1 block – qHTS Assay for Inhibitors of Aldehyde Dehydrogenase 1 (ALDH1A1); Aldehyde dehydrogenase 1A1 (Homo sapiens), P00352; Purified ALDH1A1, NADH fluorescence, propionaldehyde substrate; Potency, µM (series often up to 75.3 µM), inactives show top-dose activity, negative = inhibition, actives largely listed as inhibitors; 220,000 compounds, 7.3% hits; AID 1030, 2008;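 further: potency means the concentration at half of the fitted maximal effect; plate controls were no enzyme wells and a reference inhibitor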
PNC assembly inh – High Content Assay for Compounds that inhibit the Assembly of the Perinucleolar Compartment; PC3M PTB-GFP, PNC prevalence imaging, 16 h; active compounds read low; activity change (PNC), negative = inhibition, % at 10 µM; 140,000 compounds, 3.1% hits; AID 2417, 2010;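 active means readout at or below -70, meaning at least 70% loss of cells showing the perinucleolar compartment, a nuclear body marking cancer cells; inconclusive means readout between -30 and a set limit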;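 further: plate controls were DMSO wells for no effect and camptothecin positive control wells for full effect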
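Read-out is percentage of cells bearing a perinucleolar compartment, from automated 20x imaging of fixed, Hoechst-stained PC3M PTB-GFP cells. Cells were seeded 4 h, then exposed 16 h to compound (23 nl of library stock) in duplicate plates.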
* hit, by the source's call; [ ] = dose if it differs, or a comment. This is a sample that favours compounds with a hit; in the whole collection about 10% have one here. Unless noted, the call rests on the fitted dose curve; in most records, active means well fitted inhibition curve with a large enough effect (not every such curve was filed as active); inconclusive means small, poorly fitted or top-dose-only effect, or another doubt; inactive means no such curve, though single readings can be large or run the other way. Unless noted, on the % scale 0 is the no-effect control and ±100 the full control effect.

How did CO/N=C/c1ccc(Sc2ccccc2)c([N+](=O)[O-])c1 do in these assays?
Lamin A splicing: inconclusive; HPGD inh: -8.4%; 12-hLO inh: -9.2%; ALDH1A1 block: -9.2%; PNC assembly inh: 45.7

How did COc1ccccc1CNC(=O)CN1N=C(c2ccccc2)CCC1=O do in these assays?
Lamin A splicing: 2.4%[46 µM]

Results for Nc1ccccc1SC1CC(=O)N(c2ccccc2Cl)C1=O (stereo not drawn) ?
Lamin A splicing: inconclusive; ALDH1A1 block: 1.2%

How did Cc1ccc(-n2c(C)cc(/C=N/NC(=O)CC3(C)OCCO3)c2C)c(C)c1 do in these assays?
Lamin A splicing: inconclusive; HPGD inh: -20.5%; 12-hLO inh: 0.3%; ALDH1A1 block: 14.1µM*; PNC assembly inh: -25.1

What do the screens show for `O=S(=O)(N/N=C\c1ccc(-c2ccccc2Cl)o1)c1ccccc1`?
Lamin A splicing: inconclusive; HPGD inh: 15.8µM*; 12-hLO inh: -24.4%; ALDH1A1 block: -1.8%; PNC assembly inh: inconclusive

Results for COc1cc(N)c(Cl)cc1C(=O)N[C@H]1CCN(CCCOc2ccc(F)cc2)C[C@@H]1OC ?
HPGD inh: -15.8%; 12-hLO inh: -2.8%; ALDH1A1 block: 14.0%

Results for CCCCCCCC/C=C\CCCCCCCC(=O)OC[C@@H](O)COP(=O)(O)O ?
HPGD inh: -0.6%; 12-hLO inh: -2.2%; ALDH1A1 block: 1.6%

How did CCOc1ccc(Cc2noc3c2C(=O)CC(C)(C)C3)cc1OCC do in these assays?
ALDH1A1 block: 11.2µM*

Results for Clc1nc2ccccc2nc1Cl ?
HPGD inh: -9.7%; 12-hLO inh: -4.3%; ALDH1A1 block: -9.5%

Results for O=C1CC(N2CCN(c3ccccc3Cl)CC2)C(=O)N1c1cccc(F)c1 (stereo not drawn) ?
Lamin A splicing: -7.5%; HPGD inh: -11.2%; 12-hLO inh: 0.0%; ALDH1A1 block: 11.2µM*; PNC assembly inh: 2.9

What do the screens show for `COc1ccccc1C(=O)Nc1cccc(C(=O)OCc2cc(=O)n3ccsc3n2)c1`?
Lamin A splicing: -0.4%[46 µM]

Results for CSc1ccccc1NC(=O)CN(C)CC(=O)NCc1ccccc1 ?
Lamin A splicing: 4.3%[46 µM]; ALDH1A1 block: 0.199µM*

Results for CS(=O)(=O)N1CCC[C@@]2(CCN(c3ccccc3)C2)C1 ?
HPGD inh: -0.3%; 12-hLO inh: -4.8%; ALDH1A1 block: inconclusive

How did CCCCN(CC)C(=O)CCCn1c(=O)c2cccn2c2ccccc21 do in these assays?
Lamin A splicing: 20.0%[46 µM]

How did COCCn1c(C)cc(C2=NNC(=Nc3ccc(OC)cc3)SC2)c1C do in these assays?
Lamin A splicing: 2.9%; HPGD inh: -15.7%; 12-hLO inh: inconclusive; ALDH1A1 block: 10µM*; PNC assembly inh: inconclusive

Results for CCCOc1ccc(N2C(=O)C3ON(c4ccccc4)C(c4ccc(O)c(OC)c4)C3C2=O)cc1 (stereo not drawn) ?
Lamin A splicing: -8.7%; HPGD inh: -2.4%; 12-hLO inh: -4.9%; ALDH1A1 block: 31.6µM*; PNC assembly inh: inconclusive

How did Cc1cccc(C(=O)Nc2cccc(C(=O)OCc3cc(=O)n4c5c(sc4n3)CCCC5)c2)c1 do in these assays?
Lamin A splicing: -11.5%[46 µM]

What do the screens show for `CCOc1ccc(C2C(=O)N(C3CCCCC3)CC(=O)N2C2CCCC2)cc1OC` (stereo not drawn)?
Lamin A splicing: -0.2%[46 µM]

How did CC1=C(C(=O)Nc2cccc(C)c2C)C(c2cccs2)NC(=S)N1 (stereo not drawn) do in these assays?
Lamin A splicing: inconclusive; HPGD inh: -12.6%; 12-hLO inh: -21.1%; ALDH1A1 block: 0.0%; PNC assembly inh: inconclusive

How did COc1ccc(-n2c(C)cc(/C=C3\SC(=S)N(Cc4ccco4)C3=O)c2C)cc1 do in these assays?
Lamin A splicing: -7.5%; HPGD inh: -8.5%; 12-hLO inh: 1.2%; ALDH1A1 block: 0.631µM*; PNC assembly inh: -25.9

What do the screens show for `O=C(Nc1ccccc1C(=O)O)c1cncc(Br)c1`?
Lamin A splicing: -2.0%; HPGD inh: -26.3%; 12-hLO inh: -8.3%; ALDH1A1 block: 14.1µM*; PNC assembly inh: 16.9

What do the screens show for `Cc1sc2nc(SCC(=O)NCc3ccco3)n(C)c(=O)c2c1C`?
Lamin A splicing: inconclusive; HPGD inh: -0.8%; 12-hLO inh: -6.7%; ALDH1A1 block: 0.6%; PNC assembly inh: 2.3

What do the screens show for `Cc1ccccc1C(=O)OCc1cc(=O)n2nc(C3CC3)sc2n1`?
Lamin A splicing: -7.7%[46 µM]

Results for COc1cc([C@@H]2Oc3cc([C@H]4Oc5cc(O)cc(O)c5C(=O)[C@H]4O)ccc3O[C@H]2CO)ccc1O ?
HPGD inh: 35.5µM*; 12-hLO inh: inconclusive; ALDH1A1 block: inconclusive

How did CCSc1nnc(CNC(=O)C23CC4CC(CC(C4)C2)C3)n1C1CCCCC1 do in these assays?
Lamin A splicing: -12.8%; HPGD inh: -2.2%; 12-hLO inh: 1.6%; ALDH1A1 block: 6.2%; PNC assembly inh: 37.2

What do the screens show for `COc1ccc(OC)c(CNC(=O)CN2CC(C)Sc3ccccc32)c1` (stereo not drawn)?
Lamin A splicing: 3.3%[46 µM]

How did CC1CCCCN1C(=O)CSc1ccc(-c2ccc(F)cc2)nn1 (stereo not drawn) do in these assays?
Lamin A splicing: -3.9%; HPGD inh: 22.4µM*; 12-hLO inh: 0.5%; ALDH1A1 block: inconclusive; PNC assembly inh: inconclusive

Results for CC1CCN(C(=O)CN2c3ccc(C(C)C)cc3-c3ccccc3S2(=O)=O)CC1 ?
Lamin A splicing: 5.9%[46 µM]

What do the screens show for `CCCNS(=O)(=O)c1cc(Cl)ccc1OC`?
ALDH1A1 block: 11.2%

Results for O=C(N=C1c2ccccc2CN1c1ccc(F)c(F)c1)c1cccnc1 ?
Lamin A splicing: -2.7%[46 µM]; ALDH1A1 block: 14.1µM*

What do the screens show for `Clc1ccc(OCCCc2nc(-c3cccnc3)no2)c(Cl)c1`?
Lamin A splicing: inconclusive; 12-hLO inh: -13.8%; ALDH1A1 block: 3.5%; PNC assembly inh: 8.0

What do the screens show for `O=C(CSc1nnc(COc2cccc3cccnc23)o1)N1CCc2ccccc21`?
Lamin A splicing: inconclusive; HPGD inh: -11.9%; 12-hLO inh: -2.0%; ALDH1A1 block: 14.1µM*; PNC assembly inh: inconclusive

What do the screens show for `CC(O)CNCCOc1ccccc1OCc1ccccc1` (stereo not drawn)?
ALDH1A1 block: -8.9%

What do the screens show for `COc1ccc(/C=N/NC(=O)CCN2CCN(c3ccccc3)CC2)c(OC)c1OC`?
Lamin A splicing: inconclusive; HPGD inh: -0.3%; 12-hLO inh: 0.1%; ALDH1A1 block: 4.2%; PNC assembly inh: -25.0
